Source: PubChem BioAssay AID2284122 (EPA ToxCast)
Activity calls are given as the source filed them. Rule for the calls: active = hit-call score of the fitted dose curve at least 0.9, where 1 is the maximum; inactive = score below 0.9.

target: human TRKA Receptor Tyrosine Kinase, NTRK1 (gene 4914) (UniProt P04629); experiment: ERF_FR_ENZ_hNTRK1: Eurofins (ERF) Enzymatic Radiometric [Km ATP] KinaseProfiler LeadHunter Assay for human TRKA Receptor Tyrosine Kinase
Experimental: ERF_FR_ENZ_hNTRK1 is a biochemical, single-readout assay that uses extracted gene-proteins in a cell-free assay. Measurements were taken 0.16 hour after chemical dosing in a 96-well plate. See TRKA Human RTK Kinase Enzymatic LANCE Assay [Km ATP], Cerep.ERF_FR_ENZ_hNTRK1 is an assay component calculated from the ERF_FR_ENZ_hNTRK1 assay. It is designed to measure enzyme activity using a type of enzyme reporter as detected by fluorescence intensity with LANCE technology.Data from the assay component ERF_FR_ENZ_hNTRK1 was analyzed at the assay endpoint, ERF_FR_ENZ_hNTRK1, in the positive analysis fitting direction relative to DMSO as the negative control and baseline of activity. Using a type of enzyme reporter, loss-of-signal activity can be used to understand changes in enzymatic activity as they relate to gene NTRK1. To generalize the intended target to other relatable targets, this assay endpoint is annotated to the kinase intended target family, where the subfamily is receptor tyrosine kinase.
TrkA (h) is incubated with 8 mM MOPS pH 7.0, 0.2 mM EDTA, 250 uM […], 10 mM MgAcetate and [g- 33P]-ATP (specific activity and concentration as required). The reaction is initiated by the addition of the Mg/ATP mix. After incubation for 40 minutes at room temperature, the reaction is stopped by the addition of phosphoric acid to a concentration of 0.5%. An aliquot of the reaction is then spotted onto a filter and washed four times for 4 minutes in 0.425% phosphoric acid and once in methanol prior to drying and scintillation counting.Compound should be supplied in 100% DMSO.We require a stock solution at a concentration of at least 50x higher than the Final Assay Concentration of your cpd. A 10mM stock is also acceptable.When ordering fewer than 60 kinase assays, we need 120uL of 50x concentrated stock. For more than 60 assays, we need 420 uL of 50xcc stock. Please apply the conversion if you provide 10mM stock solution or compounds in powder form (pre-weighed is required) From 50 cpds supplied as solids, the TAT will be extended.

Chain of human TRKA Receptor Tyrosine Kinase, NTRK1 (gene 4914) (P04629 whole entry, looked up): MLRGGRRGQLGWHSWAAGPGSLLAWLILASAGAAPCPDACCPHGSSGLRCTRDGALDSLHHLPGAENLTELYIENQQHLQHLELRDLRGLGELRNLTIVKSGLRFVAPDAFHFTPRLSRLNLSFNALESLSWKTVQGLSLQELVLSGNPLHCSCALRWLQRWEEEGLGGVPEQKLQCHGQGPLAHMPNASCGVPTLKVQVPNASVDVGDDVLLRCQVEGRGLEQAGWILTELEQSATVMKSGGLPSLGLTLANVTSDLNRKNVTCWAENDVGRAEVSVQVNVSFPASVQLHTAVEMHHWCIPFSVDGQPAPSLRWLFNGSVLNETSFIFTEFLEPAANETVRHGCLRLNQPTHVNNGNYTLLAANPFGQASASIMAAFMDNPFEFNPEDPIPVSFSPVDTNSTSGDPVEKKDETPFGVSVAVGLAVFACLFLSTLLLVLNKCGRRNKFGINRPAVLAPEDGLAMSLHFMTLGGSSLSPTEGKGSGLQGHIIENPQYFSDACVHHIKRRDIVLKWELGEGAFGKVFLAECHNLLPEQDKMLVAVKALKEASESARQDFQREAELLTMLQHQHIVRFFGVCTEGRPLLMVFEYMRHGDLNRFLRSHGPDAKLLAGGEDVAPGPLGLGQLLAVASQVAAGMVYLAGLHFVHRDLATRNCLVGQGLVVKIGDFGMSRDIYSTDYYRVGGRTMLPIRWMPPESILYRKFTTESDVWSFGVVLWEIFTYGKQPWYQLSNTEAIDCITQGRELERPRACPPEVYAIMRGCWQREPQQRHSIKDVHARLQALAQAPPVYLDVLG

Compound | AC50 | outcome
COc1cc(/C=C/C(=O)CC(=O)/C=C/c2ccc(O)c(OC)c2)ccc1O | 3.85 µM (active) | 
COc1cc(CCC(=O)CC(=O)CCc2ccc(O)c(OC)c2)ccc1O |  | inactive
O=C(/C=C/c1ccc(O)cc1)CC(=O)/C=C/c1ccc(O)cc1 |  | inactive
